# aDG glyco act = alpha-DG glycosylation activation. Pro5-aDG cells, alpha-DG glycosylation AlphaScreen (IIH6); 0% Pro5, 100% B10-LARGE cell signal. activation, % at 10 µM. 360,000 compounds, 0.22% hits;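 active = activation of at least 8% versus controls, or a plate z-score of at least 8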;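 note: Pro5 are CHO cells carrying HIG-tagged alpha-DG that lacks glycosylation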
# CR mimetic SO = yeast age-related superoxide inhibition as caloric restriction mimetic; S. cerevisiae aged cells, superoxide DHE fluorescence; active compounds read low; superoxide response (% of plate mean), % at 10 µM; 330,000 compounds, 0.18% hits;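 active = superoxide response under a set limit, about three screen SD below normal, cut at about 65% in these data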;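 note: yeast aged for seven days with compound at 30 °C before DHE staining; 100% = average MFI of all compound-treated wells on the plate with controls excluded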
# SUMO Mot1 rescue = SUMOylation pathway inhibition by Mot1-301 growth rescue. growth rescue, % at 18.8 µM. 320,000 compounds, 1% hits. S. cerevisiae Mot1-301 growth rescue, ATP luminescence, 38.5C; percent above DMSO median, 100 means doubled;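 active = every valid replicate shows activation above 250% relative to neutral control wells; inactive = the rest, any valid replicate at or below 250%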;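 note: OY570 slx delta 5 strain wells were the positive control but not used for scaling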
# MPTP block = permeability transition pore inhibition. isolated mouse mitochondria, Ca2+ swelling absorbance, 30 min. inhibition, % at 10 µM. 360,000 compounds, 1.4% hits. AID 602449;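 active = inhibition of 50% or more, scaled per plate between neutral and stimulator controls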;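 note: 0% = DMSO wells given calcium and 100% = 1 mM EGTA wells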
# FAS-TE inh = FAS thioesterase (human) inhibition | P49327 | 360,000 compounds, 0.67% hits | recombinant FAS-TE, OMFH fluorogenic substrate, fluorescence endpoint | AID 602261 | inhibition, % at 15 µM;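 active = compounds whose normalised, plate-corrected inhibition of enzyme fluorescence in the single-dose primary screen is 50% or more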;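 note: 0% = DMSO with enzyme and 100% = substrate without enzyme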
# Cardio protect = protects H9c2 cardiomyocytes from peroxide injury; H2O2 injury protection, ATPLite, 2 h; protection from H2O2 cell death, % at 20 µM; 360,000 compounds, 0.63% hits;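 active = compounds giving at least 50% protection of heart cells from peroxide-induced death in the single-dose screen, raw or plate-pattern-corrected value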;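 note: 0% = DMSO wells with peroxide and 100% = DMSO wells without peroxide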
# * marks the source's active call; other numbers are inactive results; . = no result given; + = active, no number. Hits are enriched below; roughly 3.8% of the tested compounds scored in any of these assays.
SMILES,aDG glyco act,CR mimetic SO,SUMO Mot1 rescue,MPTP block,FAS-TE inh,Cardio protect
O=C(NCCc1ccncc1)Nc1ccc(Cl)cc1,0,105,56,0,-3,2
COc1ccnc(Oc2ccccc2)c1C(=O)N/C=N/OCc1ccc(F)cc1Cl,0,107,322,-3,25,69*
CCCc1nnc(NS(=O)(=O)c2ccc(OC)cc2)s1,0,112,774*,-3,-6,-3
Cc1cccc(N2CCN(C(=O)c3[nH]c(C(F)(F)F)nc3-c3ccccc3)CC2)c1C,0,.,.,2,-3,-4
COc1ccccc1NS(=O)(=O)c1ccc2ccccc2c1,0,101,-7,1,9,-10
COc1ccc(-c2nc3ccc(C)cn3c2CC2CCCCC2)cc1OC,0,.,.,-1,8,-2
Cc1ccc(NC(=O)c2nc[nH]c2C(=O)NCCCNC(=O)c2[nH]cnc2C(=O)Nc2ccc(C)cc2)cc1,-1,104,8,1,-10,66*
Cc1ccc2c(C)nc(SC(C(=O)c3ccccc3)c3ccccc3)nc2c1 (configuration not stated),0,100,-15,2,14,-6
Cc1cc(C(=O)NNC(=O)c2ccc(Cl)c(S(N)(=O)=O)c2)c(C)o1,0,97,-8,0,-4,2
COc1ccc(/C=C2\CN(Cc3ccccc3)C/C(=C\c3ccc(OC)c(O)c3)C2=O)cc1O,0,84,8,0,4,61*
N/C(=N\N=C\c1ccc(O)c(O)c1)c1nonc1N,0,95,7,14,-1,-13
COc1cc(NC(=O)c2ccc(-c3cn[nH]c3)c3ccoc23)cc(OC)c1OC,0,.,.,0,-2,66*
Oc1c(Br)cc(Br)cc1/C=N/c1nc2c(s1)CCCC2,0,80,30,2,-6,59*
CC(=O)c1ccccc1OCC(O)CN1CCN(CCN2C(=O)c3cccc4cccc(c34)C2=O)CC1 (configuration not stated),0,107,.,29,-1,58*
O=C(NCCN1C(=O)S/C(=C\c2cccc(Cl)c2Cl)C1=O)C1=COCCO1,0,92,7,-1,22,-6
CCc1ccc(NC(=O)CN2CCN(c3ccc(OC)cc3)CC2)cc1,0,.,.,1,6,-8
O=C(/C=C/c1ccc(O)c(O)c1)c1ccc(S(=O)(=O)N2CCCCCC2)cc1,-1,92,3,24,-8,74*
Cc1cccc(C)c1N=C1SC(CC(=O)Nc2c(C)cccc2C)C(=O)N1CCc1ccccn1 (configuration not stated),0,93,468*,-3,3,1
COc1ccc(C#Cc2cccc(-c3nc(C(=O)NCc4ccc(Oc5ccccc5)cc4)cc4c3[C@@H](CCO)N(S(=O)C(C)(C)C)C4)c2)cc1OC (some centres not stated),1,.,.,1,-16,-2
CC(C)(C)NC(=O)C[C@H]1C[C@H](C(=O)N2CCOCC2)[C@@]2(CCC3CCCC3)c3[nH]c4ccc(Cl)cc4c3CCN2C1=O,0,99,.,-1,89*,-12
COc1ccccc1C(=O)COC(=O)c1cc(S(=O)(=O)N2CCCCC2)ccc1N1CCOCC1,0,109,.,0,38,0
COc1ccc(COc2cc(-c3cccc(OC)c3)nc3ccc(NC(=O)c4ccc(OC)cc4)cc23)cc1,-1,101,2,0,34,58*
CCCCN1CC(COCc2ccccc2)Oc2cccc(Oc3ccc(OC)cc3)c2S1(=O)=O (configuration not stated),0,.,.,-1,25,-15
CCNc1nc(Oc2ccc(F)cc2)cc(C(F)(F)F)n1,0,105,943*,0,12,-16
C/C(N)=C(/C#N)C(=O)CSc1nnc(Nc2ccccc2)s1,0,92,-6,2,0,57*
SMILES,aDG glyco act,CR mimetic SO,SUMO Mot1 rescue,MPTP block,FAS-TE inh,Cardio protect
CCN(CC)C(CNC(=O)CSc1nnnn1-c1ccc(C)c(C)c1)c1ccco1 (configuration not stated),0,64*,-16,0,-1,1
COc1ccc(NC(=O)[C@@H]2O[C@H](CO)[C@H](O)[C@H](O)[C@H]2O)cc1F,0,.,.,1,-14,9
COC(=O)[C@@]12C[C@@H](CC(=O)NCc3ccc(OC)c(OC)c3)C(=O)N(Cc3ccc4c(c3)OCO4)C1=CCC(C)(C)C2,0,.,.,1,.,.
CC(Oc1ccc2c(-c3ccccc3)cc(=O)oc2c1)C(=O)N1CCC[C@@H]1C(N)=O (some centres not stated),0,107,0,0,-4,12
O=C(O)CC(NC(=S)NCc1ccccc1)C(=O)O (configuration not stated),0,100,28,-4,-7,5
C#CCOCCOCCOCCNc1nc(N2CCN(C(=O)[C@H](CC(N)=O)n3cc(C(N)[C@@H](C)CC)nn3)CC2)nc(N2CCN(C(=O)[C@H](CCC(=O)O)n3cc([C@@H](N)CCCCN)nn3)CC2)n1 (some centres not stated),0,80,11,0,-15,2
Cc1ccc(NC(=O)CSc2nc3ccccc3c(=O)n2CCCN2CCCCC2)cc1C,8.3*,95,.,-3,31,-6
CCOC(=O)CNC(=O)CSc1nc2nc(C)c(Br)cc2[nH]1,1,96,-14,2,-5,50*
CC(C)(C)C1=NN=C2c3ccccc3C(=O)C21 (configuration not stated),0,116,675*,1,-3,-5
O=C(Nc1ccc(S(=O)(=O)NC2=NCCCCC2)cc1)c1cc(S(=O)(=O)N2CCOCC2)ccc1F,0,115,-8,-2,12,-5
COc1ccc(S(=O)(=O)N(C)C[C@H]2OCCCC[C@@H](C)Oc3ccc(NC(=O)CCC(F)(F)F)cc3C(=O)N([C@H](C)CO)C[C@@H]2C)cc1,0,.,.,1,20,0
Nc1c(C(=O)NC2CCCC2)c2nc3ccccc3nc2n1N,0,114,.,-3,4,62*
COc1ccc(-n2nc3c(c2NC(=O)COc2ccccc2OC)CS(=O)(=O)C3)cc1,0,.,.,-2,1,11
O=C(CNCc1ccccc1Cl)Nc1cc(S(=O)(=O)N2CCOCC2)ccc1Cl,0,102,-13,0,10,-11
COc1ccccc1NS(=O)(=O)c1ccc(Cl)c(NC(=O)c2sc3cc(Cl)ccc3c2Cl)c1,0,106,.,0,22,-8
O=C(CCc1nc2ccccc2c(=O)[nH]1)Nc1nc(-c2cccs2)cs1,0,102,5,0,-5,65*
O=c1c(N2CCOCC2)coc2ccccc12,0,94,3,-2,-13,-2
COc1cccc(-c2cc(CC3(O)CCN(CCCc4ccccc4)CC3)on2)c1,0,104,5,1,-4,3

# Bioassay records deposited in PubChem BioAssay by several laboratories.
